Growth data for 26 compounds are collected here from PubChem BioAssay (NCI).

Molecules are shown by their SMILES. The panel holds about 83,000 compounds, 20% with a hit somewhere; the sample as a whole holds those more often.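 The endpoint reported here, percent growth, reads 100 for growth as untreated, 0 for no net growth and -100 for all cells dead.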 A number with no mark means an inactive call. Calls of active or inactive are those of the source. How the source made its calls: active means growth percent below 10; inactive means the rest.

Common to all, as to assay: NCI-60 one-dose screen, 48 h (100 = growth as untreated, 0 = no growth, -100 = all killed)
What all share (details): 10 µM unless noted

Assay [1] concerns NCI-H23 lung.
Assay [2] has as its system NCI-H226 lung.
Assay [3] has as its system NCI-H322M lung.
The test system of assay [4] is HOP-62 NSCLC.
Assay [5] relates to NCI-H460 lung.
Assay [6] relates to HOP-92 NSCLC.
Assay [7] has as its system NCI-H522 lung.
For assay [8], the system named is A549/ATCC NSCLC.
For assay [9], the system named is 786-0 renal.
Assay [10] relates to COLO 205 colon.

On to `O=C1c2c(O)cc(O)cc2O[C@@H](c2ccc(O)cc2)[C@@H]1c1c(O)cc(O)c2c(=O)cc(-c3ccc(O)c(O)c3)oc12`, for which the growth was 92% in assay [1]; 76.6% in assay [2]; 97% in assay [3]; 96.3% in assay [4]; 112% in assay [5]; 104% in [6]. Also, the growth in [7] is 97.4%; in [8] it was 106%; in [9], 100%; in assay [10], 114%.

In the case of `CCN1C(=O)N(CC)C2SC(N/N=C/c3ccccc3)=NC21` (stereo not given), the growth in [1] was 31.1%; in [2], 43%; in assay [3] it was 51.7%; in assay [4], 38.3%; in assay [5], 6.05% (active); in [6], 2.09% (active). For the same compound, the growth in assay [7] was -34.3% (active); in assay [8], 28.7%; in assay [9], 32.7%; in assay [10], -43.5% (active).

Turning to `COc1cc(/C=C2\SC(=O)NC2=O)ccc1OCC(=O)Nc1ccc(C(=O)/C=C/c2cc3ccccc3nc2Cl)cc1`, the growth in assay [1] was 68.6%; in [2] it was 96.2%; in [3] it was 99.2%; in assay [4] it was 107%; in [5], 96.3%; in assay [6], 82.5%. For the same compound, the growth was 72.5% in [7], 102% in assay [8], 101% in assay [9] and 116% in assay [10].

On to `CC(C)SC1=NC(=C(C(=N1)NC2=ClC=CC=C2)C#N)C3=CC=CC=C3`, for which the growth is 37.7% in assay [1]; 69.3% in [2]; 28% in [3]; 72.9% in [4]; 22.2% in assay [5]; 76.6% in assay [6]. Besides, the growth is 84.5% in assay [7], 35.2% in [8], 34.7% in assay [9] and 71.4% in [10].

Take `O=C1Nc2ccc(Cl)cc2/C1=C/c1ccc(OCc2ccc(F)cc2)cc1`: the growth in assay [1] was 92.5%; in assay [2], 96.4%; in assay [3] it was 95.7%; in assay [4] it was 107%; in [5] it was 97.7%; in assay [6] it was 85.6%. The growth in [7] was 90.4%; in assay [8], 91.1%; in assay [9], 98.4%; in assay [10], 99.4%.

Consider `O=C(NNc1nc2cc(F)c(F)cc2n2cccc12)c1ccncn1`, for which the growth in assay [1] was 18.3%; in assay [2], 16.2%; in assay [3], 28.9%; in assay [4] it was 26.8%; in assay [5], 9.5% (active); in assay [6] it was 62.7%. Moreover, the growth was 2.02% (active) in assay [7], 18% in assay [8], 11.9% in assay [9] and 19.9% in assay [10].

As for `O=c1c2c(O)cccc2oc2c3c(cc(O)c12)O[C@H]1OC=C[C@@H]31`, the growth is 59.9% in assay [1]; 88.7% in [2]; 88.4% in assay [3]; 82.4% in assay [4]; 73.5% in assay [5]; 88.7% in assay [6]. Moreover, the growth in assay [7] was 79.9%; in assay [8], 61%; in assay [9] it was 98.9%; in assay [10] it was 75.1%.

With `CN1CCN(c2nc(-c3csc(-c4ccncc4)n3)cc3ccccc23)CC1`, the growth was 71.8% in assay [1]; 98.1% in assay [2]; 82.1% in assay [3]; 85% in assay [4]; 78.2% in [5]; 15.3% in assay [6]. The growth is 55.7% in assay [7], 71.1% in assay [8], 65.7% in assay [9] and 39.6% in [10].

Consider `O=C(NCCCCCCNC(=O)c1c2c(nc3ccccc13)-c1cccnc1SC2)c1c2c(nc3ccccc13)-c1cccnc1SC2`, for which the growth in [1] was 63.1%; in assay [2], 82.6%; in [3], 71.9%; in assay [4] it was 43.9%; in assay [5] it was 75%; in assay [6], 50.8%. For the same compound, the growth in assay [7] is 95.7%; in assay [8], 70.6%; in [9] it was 76.5%; in assay [10], 28.8%.

As to `Cc1ccccc1/C=C/c1nn2c(-c3ccoc3C)nnc2s1`, the growth was 97.8% in [1]; 100% in [2]; 99.4% in assay [3]; 107% in [4]; 102% in assay [5]; 93.9% in [6]. Besides, the growth in assay [7] is 92.4%; in assay [8], 90%; in [9], 90.8%; in assay [10], 108%.

As to `O=C1Nc2cc(OC(F)(F)F)ccc2Oc2ccc(-c3ccnc(N4CCNCC4)c3)cc21`, the growth in assay [1] was 27.4%; in assay [2], 53%; in [3] it was 39%; in assay [4] it was 21.6%; in [5], -80.6% (active); in assay [6] it was -0.729% (active). The growth in [7] was -57.2% (active); in assay [8], 9.42% (active); in assay [9] it was -62.7% (active); in assay [10] it was -80.2% (active).

As to `O=S(=O)(Nc1ccc(-c2nc(-c3cccc(O)c3)c(-c3ccnc(Br)c3)[nH]2)cc1)c1ccccc1`, the growth in assay [1] is 16.2%; in assay [2], 40.1%; in assay [3], 41.7%; in [4], 33.1%; in assay [5] it was 19.7%; in [6], 13.7%. The growth in assay [7] was 25.5%; in assay [8], 51.5%; in [9] it was 17.7%; in assay [10], 43.3%.

In the case of `CCN1CCN(c2cc(C(=O)Nc3nc4ccc(Oc5ccnc(C(=O)NC)c5)cc4s3)cc(C(F)(F)F)c2)CC1`, the growth in [1] is 89.6%; in [2] it was 90.8%; in assay [3], 95%; in [4] it was 104%; in [5], 46.4%; in assay [6], 91.1%. The growth in [7] is 78.7%; in assay [8] it was 86.5%; in assay [9], 70%; in assay [10], 59.9%.

As to `CC(C)(C)CC(C)(C)n1nnnc1C(Nc1ccccc1)c1cc2cccc3ccc4cccc1c4c32` (stereo not given), the growth was 82.3% in [1]; 84% in [2]; 91.5% in assay [3]; 86.1% in assay [4]; 81.7% in assay [5]; 49.7% in [6]. The growth is 72% in [7], 78.5% in assay [8], 88.4% in assay [9] and 96.4% in assay [10].

On to `COc1ccc(N2CCN(C(=O)CSc3ccc(-c4nc5cc(C)c(C)cc5[nH]4)cn3)CC2)cc1`, for which the growth in assay [1] was 54.5%; in assay [2], 66.8%; in [3], 76.6%; in assay [4], 84.9%; in [5] it was 89.9%; in assay [6] it was 85%. The growth in assay [7] is 36%; in assay [8], 77.3%; in assay [9], 102%; in assay [10] it was 60.2%.

On to `O=C(/C=C1\C=CN(CCCCF)c2ccccc21)n1ccc2ccccc21`, for which the growth in [1] was 98.5%; in assay [2], 91.9%; in assay [3], 93.3%; in assay [4] it was 93%; in assay [5], 113%; in assay [6], 90.9%. In addition, the growth in assay [7] is 94.7%; in assay [8], 104%; in [9] it was 107%; in [10], 96.6%.

With `CCN(CC)CCCC(C)NCC(=O)NC(c1ccc2c(c1)OCO2)c1cc(Cl)c2cccnc2c1O` (stereo not given), the growth in assay [1] is 41.7%; in assay [2], 41.2%; in assay [3], 35.2%; in assay [4], 21.6%; in [5], 8.77% (active); in assay [6], 35.9%. For the same compound, the growth in assay [7] is 37.4%; in [8] it was 24.1%; in assay [9], 7.03% (active); in assay [10], 17.6%.

As for `COc1cc2c3c(n(CCCNC4CCCC4)c(=O)c2cc1OC)-c1cc2c(cc1C3=O)OCO2`, the growth was -62.8% (active) in assay [1]; 80.5% in assay [2]; 6.3% (active) in assay [3]; -78% (active) in assay [4]; -74.4% (active) in assay [5]; 103% in assay [6]. The growth in assay [7] was 54.6%; in [8], -78.8% (active); in [9] it was -87.9% (active); in assay [10], -89.9% (active).

For `C=C(C)C(=O)O[C@H]1C[C@@]2(C)OC(=CC2=O)[C@H](C)[C@H](O)[C@H]2OC(=O)C(=C)[C@@H]21`, the growth was 58.4% in assay [1]; 92.2% in assay [2]; 93.8% in assay [3]; 93.5% in assay [4]; 93.3% in [5]; 69.7% in assay [6]. The growth was -67.6% (active) in [7], 94.7% in assay [8], 64.2% in assay [9] and 13.6% in [10].

Regarding `COc1cc(/C=N/n2cnc3oc(-c4ccccc4)cc3c2=N)cc(CN2CCCC2)c1O`, the growth was 103% in [1]; 90.5% in assay [2]; 96.7% in assay [3]; 85.5% in assay [4]; -58.6% (active) in [5]; 77.9% in [6]. Besides, the growth in assay [7] is 96.4%; in assay [8], 64.7%; in [9], -81% (active); in assay [10] it was 11.8%.

Take `CCOC(=O)c1c(NC(=O)c2cccc(C(F)(F)F)c2)sc2c(CN3CCN(C)CC3)c(O)ccc12`: the growth is 53.4% in [1]; 83.8% in assay [2]; 8.01% (active) in [3]; 38.8% in assay [4]; -64.4% (active) in [5]; 30.7% in assay [6]. The growth in [7] is -14.4% (active); in assay [8] it was 32%; in assay [9], -83.6% (active); in [10] it was -55.1% (active).

Turning to `Cc1ccc(/C=C/CC(=O)Nc2ccc(C(=O)Nc3ccc(F)cc3N)cc2)cn1`, the growth in [1] is 68.6%; in [2], 68.6%; in assay [3], 74.4%; in [4], 59.1%; in [5] it was 72.1%; in [6], 22.6%. The growth in assay [7] was 30.4%; in assay [8], 69.2%; in assay [9], 75.6%; in assay [10] it was 49.4%.

With `O=S(=O)(Nc1cc(Cl)cc(Cl)c1)c1ccc(-c2cnc(C3CC3)o2)cc1`, the growth was 42.9% in assay [1]; 43.4% in assay [2]; 49.9% in [3]; 43.1% in assay [4]; 18.7% in assay [5]; 64.6% in [6]. In addition, the growth in assay [7] was 33.9%; in assay [8], 43.1%; in [9] it was 50.3%; in [10], 14.2%.

`c1ccc(-c2c(-c3ccccc3)[n+](Cc3ccc4ccccc4c3)c(-c3ccccc3)n2Cc2ccc3ccccc3c2)cc1`: the growth in assay [1] is -81% (active); in assay [2], -66.8% (active); in assay [3] it was -97% (active); in assay [4] it was -66.9% (active); in assay [5], -75.6% (active); in assay [6] it was -89.8% (active). For the same compound, the growth in [7] was -76.2% (active); in [8] it was -74.3% (active); in assay [9] it was -76.9% (active); in assay [10], -57.8% (active).

`IP(CCCCCCCCCCSc1n(Cc2ccc3ccccc3c2)c(-c2ccccc2)c(-c2ccccc2)[n+]1Cc1ccc2ccccc2c1)(c1ccccc1)(c1ccccc1)c1ccccc1`: the growth is -66.2% (active) in assay [1]; -55.2% (active) in [2]; -68.4% (active) in [3]; -59.1% (active) in assay [4]; -63.4% (active) in assay [5]; -77.8% (active) in [6]. Also, the growth in assay [7] is -61.8% (active); in assay [8] it was -55% (active); in assay [9], -56.2% (active); in assay [10], -55.2% (active).

As for `CN(c1ccc(Br)cc1)S(=O)(=O)c1ccc(-c2cnc(C3CC3)o2)cc1`, the growth in [1] is 20%; in assay [2], 62.4%; in [3], 46.5%; in assay [4] it was 41.3%; in assay [5] it was 16.8%; in assay [6] it was 87.1%. For the same compound, the growth in assay [7] is 16.8%; in assay [8], 26.3%; in assay [9], 52.9%; in assay [10], 4.79% (active).
